Screening data as filed in PubChem BioAssay.
An excerpt weighted towards active compounds, which were near 7.7% of everything screened.
FMDV antiviral = foot and mouth disease virus antiviral activity | FMDV antiviral cell-based qHTS | Potency, µM (top dose mostly 57.9 µM), for inactives: at the top dose activity change, negative = inhibition, hits mostly inhibitors | 410,000 tested, 1.2% active; calls by dose curve; tested in HEK293T cells; also: read-out not given here; potency is read from the fitted curve at half-maximal effect; nearly all actives have a fitted effect of over 45% in size
Giardia FBPA inh = inhibitors of Giardia lamblia fructose-1,6-bisphosphate aldolase | A8B2U2 | purified Giardia FBPA | Potency, µM (highest dose often 59.6 µM), for the others: top-dose activity, negative = inhibition, hits mostly inhibitors | 290,000 tested, 0.71% active | AID 2451; also: potency is read from the fitted curve at half-maximal effect; nearly all actives have a fitted effect of over 55% in size
Target sequence (A8B2U2 whole entry, looked up): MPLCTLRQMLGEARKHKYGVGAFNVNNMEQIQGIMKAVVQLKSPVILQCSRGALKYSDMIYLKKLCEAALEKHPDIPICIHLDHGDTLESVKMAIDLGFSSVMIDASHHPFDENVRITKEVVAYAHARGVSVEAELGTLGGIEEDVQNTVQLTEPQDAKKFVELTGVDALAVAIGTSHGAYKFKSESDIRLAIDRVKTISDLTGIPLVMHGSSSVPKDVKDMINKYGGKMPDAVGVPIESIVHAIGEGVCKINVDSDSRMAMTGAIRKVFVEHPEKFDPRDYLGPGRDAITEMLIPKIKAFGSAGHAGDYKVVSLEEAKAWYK
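Giardia FBPA (40 nM reagent) was preincubated 10 min at RT with compound (up to 57.5 uM final), then substrate plus GAPDH/TPI/NAD/arsenate coupling system with diaphorase/resazurin was added; resorufin fluorescence (525/598 nm) was read after 20 min.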
Sm TGR inh = inhibitors of Schistosoma mansoni thioredoxin glutathione reductase. 360,000 tested, 3% active. Q962Y6. purified TGR, DTNB reduction, TNB absorbance 405 nm. Potency, µM (top dose mostly 114 µM), without a hit: top-dose activity change, negative = inhibition, most hits filed as inhibitors; also: potency is read from the fitted curve at half-maximal effect; nearly all actives have a fitted effect of over 60% in size
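Kinetic colorimetric format: TGR-catalysed, NADPH-driven DTNB reduction monitored via TNB absorbance. Enzyme dispensed at 20 nM; compound exposure 15 min at room temperature before reaction start.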
TbPYK inhibitor = blocks Trypanosoma brucei pyruvate kinase. AID 624173. TbPYK enzyme, Kinase-Glo Plus ATP luminescence, 45 min. Q57TT1. 410,000 tested, 0.12% active. Potency, µM (series often up to 76.8 µM), without a hit: at the top dose activity, negative = inhibition, usual class: inhibitors; also: potency is read from the fitted curve at half-maximal effect; nearly all actives have a fitted effect of over 50% in size
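In this concentration-response screen, enzyme-free wells defined baseline while DMSO plates tracked drift. Each reaction combined TbPYK, substrate, compound and 130 uM ADP for 45 min at room temperature. Kinase-Glo Plus luminescence gave the signal.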
RE007 growth inh = less growth of the S. pombe RE007 Vpr strain; S. pombe RE007 Vpr strain, BacTiter-Glo ATP luminescence, 24 h; Potency, µM (highest dose often 92.2 µM), for the others: top-dose activity change, negative = less growth, actives largely listed as inhibitors; 360,000 tested, 0.21% active; AID 651644; active = well fitted falling curve with a large enough effect; inconclusive = small, poorly fitted or top-dose-only effect; inactive = no such curve, though single readings can be large or run the other way; also: potency is read from the fitted curve at half-maximal effect; nearly all actives have a fitted effect of over 50% in size
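Fission yeast RE007 carrying one integrated HIV-1 vpr copy, seeded at OD 0.01 in PMG+AL medium with 23 nL pinned compound. Grown 24 h at 30 degrees; viability read by BacTiter-Glo luminescence after 5 min.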
HCMV inh = blocks human cytomegalovirus replication; HFF cells, HCMV-luciferase reporter, 72 h; stronger effect = lower value; activity change, negative = inhibition, % at 57.5 µM; 410,000 tested, 4.5% active; AID 1259415; in the data active = activity change below about -60%; inconclusive = no clear call, values can overlap the other calls; inactive = above about -39%
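Two compound doses tested in HFFs infected with HCMV-luciferase, MOI 1 PFU/cell, 72 h at 37C. Lysate luminescence read with OneGlo; data normalized against buffer-only and 10uM Salinomycin inhibitor controls.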
An asterisk follows results filed as active; u = inconclusive; x = no result given; [ ] = another dose, or the depositor's remark. Unless noted, calls follow the shape of the dose curve; as a rule, active = well fitted curve in the direction sought with a large enough effect; inconclusive = small, poorly fitted or top-dose-only effect, or another doubt; inactive = no such curve, though single readings can be large; an effect the other way counts as inactive or inconclusive. % is scaled to controls: 0 for no effect and ±100 for the full control effect.

SMILES	FMDV antiviral	Giardia FBPA inh	Sm TGR inh	TbPYK inhibitor	RE007 growth inh	HCMV inh
COc1ccc(-c2csc(NC(=O)C3CCCCN3S(=O)(=O)c3ccccc3)n2)cc1 (stereo not given)	-63%	-2%	4%	-9%	15%	-68*
S=C(NCc1ccccc1)Nc1cccc(Cl)c1	62%	-7%	u	-8%	-10%	-84*
COc1ccc(CNC(=O)C2CCNCC2)cc1	16%	4%	45µM*	-4%	-5%	-10
CCCOc1ccc(OC(=O)c2cn(-c3ccc(OC)cc3)c(=O)c3ccccc23)cc1	u	x	-4%	-2%	x	-23
CCCn1cc2c(c1-c1ccc(C)cc1)c(=O)n(C)c(=O)n2C	-22%	0%	0%	-1%	16%	23
CNC(=O)Oc1ccc(-c2cn3cc(C)ccc3n2)cc1	13µM*	-32%	-3%	-1%	u	-24
O=C(O)CC(C(=O)O)N1C(=O)/C(=C/C=C/c2ccco2)SC1=S (stereo not given)	-17%	u	5µM*	u	10%	u
CCOc1ccc(NC(=O)CN(C)C(=O)c2ccncc2)cc1OCC	6%	x	25µM*	-1%	6%	7
Cc1sc2cc3c(c(C(=O)c4ccccc4)[n+]2c1C)-c1cccc2cccc-3c12	14µM*	0%	-8%	2%	6%	-100*
CCC(=O)N1CCc2cc(Br)cc(S(=O)(=O)N3CCN(c4cccc(Cl)c4)CC3)c21	-1%	x	2%	-2%	x	8
CCOC(=O)Cc1csc(NC(=O)/C=C/c2ccco2)n1	2%	-2%	11µM*	-6%	11%	0
CCC(=O)[C@]12O[C@@]3(C4C(=O)OCCC41)N(CC)C(C)=C(C(=O)OC)C(c1ccccc1)N3C2=O (stereo not given in full)	x	-5%[12.9 µM]	x	x	x	x
C#C[C@]1(O)CC[C@H]2[C@@H]3CCC4=Cc5nc6nc7ccccc7n6cc5C[C@]4(C)[C@H]3CC[C@@]21C	14µM*	x	u	3%	-1%[18.4 µM]	-30
CCCCc1ccc(/C=C2\C(=O)c3ccccc3C(O)=C2C(=O)OCC)cc1	x	u	11µM*	x	x	x
CC(C)Nc1ncnc2c1ncn2[C@H]1CN(Cc2ccc(-c3ccccc3)cc2)C[C@@H](CO)O1	u	x	x	0%	16%	-66*
Cc1c(N)cc(N)cc1C(=O)O	-11%	4.5µM*	-28%	-3%	2%	u
COc1ccc([N+](=O)[O-])cc1NC(=O)Nc1cccc(Cl)c1	u	1%	1%	6%	-12%	-62*
COc1ccc(NC(=O)Cn2c3ccc(OC)cc3c3nc4n(c(=O)c32)CCS4)cc1	-12%	x	3%	4%	11%	-16
COc1ccc(C(=O)Nc2ccc(CN3CCOCC3)cc2)cc1Br	-2%	2%	u	-3%	-14%	-29
COc1ccc(Cl)cc1C(=O)NCCc1ccc(S(=O)(=O)NC(=O)NC2CCCCC2)cc1	-17%	u	-5%	3%	-12%[18.4 µM]	-63*
Cc1cc(-c2onc3ccc(Cl)cc23)ccc1O	21%	0%	40µM*	-7%	-1%	97
c1ccc(OCCn2c(-c3ccco3)nc3ccccc32)cc1	x	-8%	8.9µM*	u	20%	-1
CCCC(=O)NC(c1ccc(N(C)C)cc1)c1c(O)ccc2ccccc12 (stereo not given)	13%	-23%	1%	-4%	-6%	42
CC(=O)Nc1ccc(-c2csc(Nc3cc(C)ccn3)n2)cc1	u	-20%	-1%	0%	-8%	-61*
CCCn1c2ccccc2c2cnn(CC(=O)N3CCC(C)CC3)c(=O)c21	-13%	x	-2%	-5%	x	u
SMILES	FMDV antiviral	Giardia FBPA inh	Sm TGR inh	TbPYK inhibitor	RE007 growth inh	HCMV inh
COCC(=O)Nc1cc(C(=O)N2CCc3c(Cl)cccc3C2)c2c(c1)nc(-c1ccncc1)n2C	-3%	x	x	x	x	x
O=C(/C=C/c1ccccc1)Nc1ccc2c(c1)OCCO2	-42%	-28%	4%[57.1 µM]	0%	35%	16
Cc1cccc(N2CCN(c3ncnc4onc(-c5ccc(F)cc5)c34)CC2C)c1 (stereo not given)	u	x	-2%	3%	x	-16
O=C(CSc1nnc(SCc2ccccc2)s1)N/N=C/c1c[nH]c2ccccc12	0%	-22%	-14%	-4%	-16%	-36
CCCCOCC1CN(CCCC)S(=O)(=O)c2c(NCc3cc(OC)c(OC)c(OC)c3)cccc2O1 (stereo not given)	x	x	x	x	x	-11
CCOc1ccccc1NC(=O)CSc1nnc2[nH]c(=O)cc(-c3ccccc3)n12	20%	x	-1%	-3%	x	-37
CCOC(=O)N1CCN(Cc2ccc(F)cc2F)CC1	-8%	u	12%	2%	-12%	29
c1ccc(CSc2ccc(-c3ccco3)nn2)cc1	1%	-3%	22µM*	-10%	-15%	-25
Cc1c(Cl)cccc1-n1ncc(C(=O)NC2CCCC2)c1C1CCN(C(=O)OC(C)(C)C)CC1	-16%	x	0%	4%	x	18
O=Cc1[nH]c2ccccc2c1N(C(=O)CCl)c1ccc([N+](=O)[O-])cc1	-19%	-21%	3.2µM*	-2%	-6%	-101*
COc1cccc(NC(=O)C(Nc2ccccc2)c2ccccc2F)c1 (stereo not given)	x	x	x	x	x	-67*
COc1cccc(CNC(=O)C2CCC(CNS(=O)(=O)c3ccc(Br)s3)CC2)c1 (stereo not given)	-21%	x	-1%	1%	x	-16
Nc1ccc(Br)c2c1C(=O)c1ccccc1C2=O	2%	-15%	13µM*	3%	-14%	x
COc1cccc(N2CCN(C(=O)/C=C/c3ccco3)CC2)c1	-16%	-25%	22µM*	0%	10%	56
O=C(NCCc1ccccc1)C(=O)NCC1CCCN1S(=O)(=O)c1ccccc1 (stereo not given)	-19%	x	-1%	8%	-24%	-28
CCc1nn2c(=O)cc(COC(=O)c3cccc(NC(=O)COc4ccccc4F)c3)nc2s1	25%	x	-4%	2%	x	86
CCN1CCCC1CNC(=O)c1cnn(-c2nccc(-c3cc4ccccc4o3)n2)c1C (stereo not given)	4%	x	x	x	x	x
O=C(Nc1ccccc1F)c1cccc(C(=O)Nc2ccccc2F)c1	4%	0%	5%	-3%	7%	3
CC(=O)c1ccc(NC(=O)COCc2cc(-c3ccco3)on2)cc1	-11%	x	5%	4%	x	20
COc1ccccc1OCC(=O)Nc1ccc(S(=O)(=O)N(C)c2ccccc2)cc1	-12%	-4%	5%	-9%	5%	-2
O=C(Nc1nc(-c2ccc(Cl)s2)cs1)c1ccco1	9%	-1%	40µM*	2%	u	16
O=C(NCc1nc(-c2ccc(C(F)(F)F)cc2)no1)Nc1cc(Cl)cc(Cl)c1	u	-7%	11%	-6%	10%	-96*
COc1ccc2ccccc2c1C1CC(=O)N2CN(C3CCCCC3)CSC2=C1C#N (stereo not given)	u	u	28µM*	u	0%	52
CCOc1ccc(CCNC(=O)CCCc2nnc3n(C)c(=O)c4sccc4n23)cc1OCC	-8%	x	-3%	2%	x	15
